Assay results: the supplement of paper PMC13172266

Key:
Experiment in all cases: cell proliferation relative to vehicle (% of vehicle); higher = less growth inhibition
Conditions in all cases: 72 h
[1] = system: U2932 TK216-resistant clone 2
How it was run: (§1)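 A library of 348 targeted inhibitors was screened against the ABC-DLBCL cell line U2932, using parental cells and two clones made resistant to an ETS-targeting agent through repeated exposure over almost a year. The cells were cultured at 37°C and 5% CO2 in medium containing 10% FBS and treated at 500 nM or 50 nM for 72 h, after which MTT was added for 4 h, stopped with 25% SDS, and absorbance was read on a Cytation 3. Proliferation is given as the percentage of proliferating cells relative to the vehicle, DMSO.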

[2] = system: U2932 TK216-resistant clone 3
How it was run: as §1

U2932 parental = system: U2932 parental
How it was run: as §1

Row | SMILES | cell proliferation ([1]; 50 nM) | cell proliferation ([1]; 500 nM) | cell proliferation ([2]; 50 nM) | cell proliferation ([2]; 500 nM) | cell proliferation (U2932 parental; 50 nM) | cell proliferation (U2932 parental; 500 nM)
1 | CC(C)C(=O)Nc1ccc([N+](=O)[O-])c(C(F)(F)F)c1 [Flutamide] | 90.7 | 87.2 | 97.2 | 98.3 | 89.3 | 87.6
2 | CNc1nc(Nc2cn(C(C)(C)C#N)nc2C)ncc1C(F)(F)F | 101 | 96.4 | 101 | 95.2 | 100 | 98.2
3 | CN1CCC(CNc2ccc3ncc(-c4cccc(OC(F)(F)F)c4)n3n2)CC1 [SGI-1776 free base] | 103 | 86.7 | 105 | 82.4 | 95.5 | 94.1
4 | CO[C@@H](C)Cn1c(=O)n(C)c2cnc3ccc(-c4cncc(C(C)(C)O)c4)cc3c21 | 79.1 | 23.8 | 79.2 | 30.9 | 80.4 | 33.6
5 | COc1cc(C(=O)N2CCC(N3CCN(C)CC3)CC2)ccc1Nc1ncc2c(n1)N(C)c1ccccc1C(=O)N2C | 104 | 92.2 | 100 | 100 | 105 | 101
6 | COc1cc(-c2cc(-c3ccc(N4CCNCC4)cc3)cnc2C)cc(OC)c1OC | 99.7 | 88.1 | 107 | 88.5 | 104 | 96.6
7 | NC1(c2ccc(-c3nc4ccn5c(=O)[nH]nc5c4cc3-c3ccccc3)cc2)CCC1 | 101 | 70.1 | 97.5 | 74.9 | 96.8 | 68.4
8 | CCc1ccc(/C=C2/SC(=S)NC2=O)cc1 | 105 | 103 | 102 | 99.4 | 94.2 | 104
9 | Cc1c(CN2CCN(C(=O)[C@H](C)O)CC2)sc2c(N3CCOCC3)nc(-c3cnc(N)nc3)nc12 | 79.4 | 32 | 82.1 | 40.6 | 85 | 33.4
10 | COc1ccc(C2=N[C@@H](c3ccc(Cl)cc3)[C@@H](c3ccc(Cl)cc3)N2C(=O)N2CCNC(=O)C2)c(OC(C)C)c1 [Nutlin-3a] | 110 | 102 | 99.8 | 99.2 | 104 | 104
11 | CC(C)n1c(/C=C/C(O)CC(O)CC(=O)O)c(-c2ccc(F)cc2)c2ccccc21 (stereo not given) [Fluvastatin Sodium] | 97.4 | 89.5 | 92.2 | 102 | 81.9 | 83.5
12 | CC1(C)CCC(c2ccc(Cl)cc2)=C(CN2CCN(c3ccc(C(=O)NS(=O)(=O)c4ccc(N[C@H](CCN5CCOCC5)CSc5ccccc5)c(S(=O)(=O)C(F)(F)F)c4)cc3)CC2)C1 [ABT-263 (Navitoclax)] | 100 | 62.4 | 99.4 | 64.2 | 91.5 | 86.6
13 | Cc1cc(Nc2cc(N3CCN(C)CC3)nc(/C=C/c3ccccc3)n2)n[nH]1 | 82 | 66.1 | 97.6 | 48.9 | 93 | 46
14 | CNC(=O)c1cccc(-c2ccc3c(N4CCOC[C@@H]4C)nc(N4CCOC[C@@H]4C)nc3n2)c1 | 102 | 52.9 | 93.8 | 55.6 | 91.7 | 46.4
15 | NC(=O)c1ccc(I)c([N+](=O)[O-])c1 [Iniparib (BSI-201)] | 107 | 98.2 | 105 | 103 | 97 | 102
16 | CCCCC(C=O)NC(=O)C(CC(C)C)NC(=O)C(CC(C)C)NC(C)=O (stereo not given) | 107 | 12.7 | 106 | 24.2 | 103 | 39.6
17 | COc1ccc(S(=O)(=O)N(C(C)=O)c2ccccc2/C=C/c2cc[n+]([O-])cc2)cc1 | 103 | 12.6 | 99.5 | 13.2 | 88.7 | 11.3
18 | O=C(/C=C/c1ccc(CN(CCO)CCc2c[nH]c3ccccc23)cc1)NO [LAQ824 (Dacinostat)] | 41.2 | 5.42 | 48.6 | 12.4 | 33.6 | 0.789
19 | FC(F)c1nc2ccccc2n1-c1nc(N2CCOCC2)nc(N2CCOCC2)n1 | 95.8 | 42.5 | 93.6 | 46 | 89.9 | 46.8
20 | c1ccc(Cn2c(-c3ccc(OC[C@H](C4CCNCC4)n4c(-c5ccccc5)nc5ccccc54)cc3)nc3ccccc32)cc1 [Deltarasin] | 102 | 88 | 98.8 | 83.6 | 103 | 91.4
21 | C[C@]1(O)C[C@@H](c2nc(-c3ccc4ccc(-c5ccccc5)nc4c3)c3c(N)nccn32)C1 [OSI-906 (Linsitinib)] | 104 | 95.1 | 95.7 | 99.4 | 99.3 | 99.7
22 | Cn1cncc1[C@@](N)(c1ccc(Cl)cc1)c1ccc2c(c1)c(-c1cccc(Cl)c1)cc(=O)n2C [Tipifarnib] | 91.9 | 90.6 | 71.5 | 74.9 | 62.7 | 62.5
23 | O=C(NCc1ccncc1)C12CC3CC(C1)CC(c1ccc(Cl)cc1)(C3)C2 | 105 | 91.5 | 105 | 98.3 | 98.2 | 98.2
24 | C[C@]12C=CC(=O)C=C1CC[C@@H]1[C@@H]2C(=O)C[C@@]2(C)[C@H]1CC[C@]2(O)C(=O)CO [Prednisone] | 95.3 | 94.8 | 105 | 102 | 97.3 | 100
25 | COc1cc2c(NC3CCN(CC4CCCCC4)CC3)nc(N3CCCN(C(C)C)CC3)nc2cc1OCCCN1CCCCC1 | 95.3 | 105 | 91.4 | 115 | 96.3 | 110

Row | SMILES | cell proliferation ([1]; 50 nM) | cell proliferation ([1]; 500 nM) | cell proliferation ([2]; 50 nM) | cell proliferation ([2]; 500 nM) | cell proliferation (U2932 parental; 50 nM) | cell proliferation (U2932 parental; 500 nM)
26 | COc1ccc(-c2ccc3c(N4CCOC[C@@H]4C)nc(N4CCOC[C@@H]4C)nc3n2)cc1CO | 72.7 | 34.8 | 75.1 | 40.2 | 63.8 | 35.1
27 | CC[C@H](Nc1ncnc2[nH]cnc12)c1nc2cccc(F)c2c(=O)n1-c1ccccc1 [CAL-101 (Idelalisib, GS-1101)] | 103 | 109 | 97.8 | 99.3 | 92.6 | 96.6
28 | COc1cc2c(Oc3ccc4[nH]c(C)cc4c3F)ncnc2cc1OCCCN1CCCC1 [Cediranib (AZD2171)] | 105 | 92.6 | 99.8 | 83 | 96.7 | 90.4
29 | CCS(=O)(=O)N1CC(CC#N)(n2cc(-c3ncnc4[nH]ccc34)cn2)C1 | 107 | 118 | 111 | 104 | 104 | 105
30 | C/C(=C\C(=O)Nc1ccccc1C(=O)O)c1ccc2ccccc2c1 | 82.5 | 98.2 | 109 | 100 | 97.4 | 102
31 | O=C(O)C(Cc1c[nH]c2ccccc12)N1C(=O)c2ccccc2C1=O (stereo not given) | 97.2 | 102 | 99.2 | 98 | 100 | 96.1
32 | CC(C)NCCCn1c(Sc2cc3c(cc2I)OCO3)nc2c(N)ncnc21 | 113 | 6.42 | 105 | 31.6 | 112 | 6.73
33 | COc1ccc(C(=O)C2CCN(CC(=O)N(Cc3nc4c(c(=O)[nH]3)COCC4)CC3CC3)CC2)cc1 | 99.7 | 95.3 | 92.2 | 93.6 | 97.7 | 97.5
34 | O=S(=O)(O)CCS [Mesna] | 110 | 116 | 101 | 103 | 95.4 | 103
35 | O=C1c2c(O)ccc(O)c2C(=O)c2c(NCCNCCO)ccc(NCCNCCO)c21 [Mitoxantrone] | 12 | 5.19 | 16 | 15 | 18.8 | 8.11
36 | NC(=O)c1ccc(-c2nc(-c3ccccn3)c(-c3ccc4c(c3)OCO4)[nH]2)cc1 | 115 | 109 | 100 | 102 | 101 | 101
37 | COc1ccc(C2=N[C@@H](c3ccc(Cl)cc3)[C@@H](c3ccc(Cl)cc3)N2C(=O)N2CCNC(=O)C2)c(OC(C)C)c1 [Nutlin-3] | 106 | 97.3 | 109 | 103 | 99.8 | 99.6
38 | CCC[C@H](NC(=O)/C(C#N)=C/c1cccc(Br)n1)c1ccccc1 [Degrasyn (WP1130)] | 105 | 102 | 106 | 94.8 | 92.5 | 86.4
39 | Nc1nc(F)nc2c1ncn2[C@@H]1O[C@H](CO)[C@@H](O)[C@@H]1O [Fludarabine] | 107 | 97.8 | 103 | 96.4 | 103 | 97.3
40 | CC(C=CC(=O)NO)=CC(C)C(=O)c1ccc(N(C)C)cc1 (stereo not given) [Trichostatin A (TSA)] | 68.3 | 8.5 | 74.5 | 4.96 | 67.2 | 2.14
41 | Nc1cc(C(F)(F)F)c(-c2cc(N3CCOCC3)nc(N3CCOCC3)n2)cn1 [BKM120 (NVP-BKM120, Buparlisib)] | 112 | 77.9 | 96.2 | 72.4 | 97.7 | 78.5
42 | CC#CC(=O)N1CCC[C@H]1c1nc(-c2ccc(C(=O)Nc3ccccn3)cc2)c2c(N)nccn12 | 70 | 64.8 | 75.8 | 72.9 | 77.4 | 75.6
43 | Cn1cc(-c2ccc3nnc(C(F)(F)c4ccc5ncccc5c4)n3n2)cn1 | 102 | 103 | 106 | 113 | 99.8 | 99.2
44 | CN(C)c1nc(N(C)C)nc(N(C)C)n1 [Altretamine] | 105 | 102 | 106 | 96.6 | 97.7 | 104
45 | COc1cc(Nc2ncc3c(n2)-c2ccc(Cl)cc2C(c2c(F)cccc2OC)=NC3)ccc1C(=O)O [Alisertib (MLN8237)] | 73.6 | 79.3 | 61.8 | 72.8 | 52.2 | 53.2
46 | O=C(c1ccc(/C=C/c2n[nH]c3ccccc23)cc1)N1CCNCC1 | 109 | 91 | 104 | 82.4 | 95 | 72.2
47 | COc1ccc(S(=O)(=O)N(CCO)c2ccccc2CN(C)C/C=C/c2ccc(Cl)cc2)cc1 [KN-93 Phosphate] | 103 | 90.8 | 105 | 90.1 | 102 | 89.6
48 | COc1cc(CCc2cc(NC(=O)c3ccc(N4CC(C)NC(C)C4)cc3)n[nH]2)cc(OC)c1 (stereo not given) | 102 | 101 | 103 | 102 | 98.4 | 95.6
49 | CC(C)c1onc(-c2c(Cl)cccc2Cl)c1COc1ccc(/C=C/c2cccc(C(=O)O)c2)c(Cl)c1 | 105 | 112 | 104 | 105 | 108 | 111
50 | O=C(O)c1ccc(O)c2ncccc12 | 104 | 107 | 101 | 99.2 | 106 | 105
